High-throughput results as filed in PubChem BioAssay.
This is one part of a sample in which hits are shown more often than they occur.
Giardia FBPA inh = blocks Giardia fructose-bisphosphate aldolase activity; purified Giardia FBPA; Potency, µM (doses to about 59.6 µM), for the others: at the highest dose activity, negative = inhibition, hits mostly inhibitors; 0.71% of 290,000 active; AID 2451; further: potency means the concentration at half of the fitted maximal effect; on the % scale 0 is the no-effect control and ±100 the full control effect; nearly all actives have a fitted effect of over 55% in size
Target sequence (A8B2U2 whole entry, looked up): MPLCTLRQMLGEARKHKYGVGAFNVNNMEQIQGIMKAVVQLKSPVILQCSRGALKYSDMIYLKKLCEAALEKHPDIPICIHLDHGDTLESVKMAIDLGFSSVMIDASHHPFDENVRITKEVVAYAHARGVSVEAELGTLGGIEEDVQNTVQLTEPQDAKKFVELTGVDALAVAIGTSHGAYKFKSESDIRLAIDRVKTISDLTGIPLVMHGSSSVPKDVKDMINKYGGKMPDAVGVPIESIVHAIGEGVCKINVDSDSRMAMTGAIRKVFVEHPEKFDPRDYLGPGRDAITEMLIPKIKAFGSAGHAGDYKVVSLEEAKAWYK
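Giardia FBPA (40 nM reagent) was preincubated 10 min at RT with compound (up to 57.5 uM final), then substrate plus GAPDH/TPI/NAD/arsenate coupling system with diaphorase/resazurin was added; resorufin fluorescence (525/598 nm) was read after 20 min.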
Tb PYK inh = inhibitors of Trypanosoma brucei pyruvate kinase | Q57TT1 | TbPYK enzyme, Kinase-Glo Plus ATP luminescence, 45 min | Potency, µM (highest dose often 76.8 µM), for inactives: at the highest dose activity, negative = inhibition, most hits filed as inhibitors | 0.12% of 410,000 active | AID 624173; further: potency means the concentration at half of the fitted maximal effect; on the % scale 0 is the no-effect control and ±100 the full control effect; nearly all actives have a fitted effect of over 50% in size
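Enzyme and substrate buffer are dispensed first and compound is pin-transferred. ADP at 130 uM final then starts the reaction, which runs 45 min at room temperature. Detection reagent is added for 10 min before luminescence is imaged.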
Shiga inhibitor = inhibitors of Shiga toxin in Vero cells; Vero cells, Shiga toxin protein synthesis inhibition reporter; inhibition, % at 38.7 µM; 9.2% of 290,000 active; in the data active means inhibition mostly above about 28%, no sharp cut-off; inactive means mostly below about 43%; further: 0% is about no effect
LmPK inh = inhibitors of Leishmania mexicana pyruvate kinase. purified LmPK, Kinase-Glo ATP luminescence, 1 h. 0.37% of 290,000 active. AID 1721. Potency, µM (titrated, usually from 57.5 µM), for inactives: at the top dose activity change, negative = inhibition, most hits filed as inhibitors. Q27686; further: potency means the concentration at half of the fitted maximal effect; on the % scale 0 is the no-effect control and ±100 the full control effect
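Screened at intermediate enzyme activity to detect both inhibitors and activators: LmPK at 0.1 nM, with a 0.5 nM enzyme column as activation reference. PEP 0.5 mM, ADP 0.1 mM; ATP detected by luminescence after 1 h.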
CHX counter = counter-screen hit for Shiga toxin inhibitors, cycloheximide. max response, %. cell reporter, cycloheximide protein synthesis inhibition counterscreen. 12% of 300,000 active. AID 2314; in the data active means max response mostly above about 13%, no sharp cut-off; inactive means mostly below about 14%; further: read at 38.3 µM for the half of the compounds with a filed dose; 0% is about no effect
Sm TGR block = blocks Schistosoma mansoni thioredoxin glutathione reductase. Q962Y6. purified TGR, DTNB reduction, TNB absorbance 405 nm. Potency, µM (doses to about 114 µM), for inactives: at the top dose activity change, negative = inhibition, most hits filed as inhibitors. 3% of 360,000 active. AID 485364; further: potency means the concentration at half of the fitted maximal effect; on the % scale 0 is the no-effect control and ±100 the full control effect; nearly all actives have a fitted effect of over 60% in size
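First, TGR (20 nM dispensed) and NADPH were mixed with compound. Second, a 15 min room-temperature incubation followed. Third, further NADPH and then DTNB were added to start the reaction. Finally, TNB absorbance was monitored kinetically.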
The depositor's hits bear a star; u = inconclusive; x = no result shown. Unless noted, the call rests on the fitted dose curve; in most records, active means well fitted curve in the direction sought with a large enough effect; inconclusive means small, poorly fitted or top-dose-only effect, or another doubt; inactive means no such curve, though single readings can be large; an effect the other way counts as inactive or inconclusive.

SMILES	Giardia FBPA inh	Tb PYK inh	Shiga inhibitor	LmPK inh	CHX counter	Sm TGR block
Cc1ccc(C)c(N(CC(=O)NC2CCCC2)C(=O)c2csnn2)c1	5%	5%	-5	5%	0	1%
COC(=O)c1ccc(N2CCC(C)CC2)c(N)c1	-12%	-28%	45	-2%	38*	17%
CN1[C@@H]2CC(OC(=O)[C@@H](CO)c3ccccc3)C[C@@H]1[C@H]1O[C@H]12 (stereo partly drawn)	x	0%	x	x	x	x
COc1ccc(OC)c(CNC(=O)CN2N=C(c3ccc(Cl)cc3)CCC2=O)c1	x	-3%	x	x	x	8%
O=C(Nc1ccc(OC(F)F)c(Cl)c1)Nc1ccc2c(c1)OCO2	-3%	-8%	42	1%	26	-7%
O=C(C1=C[C@@H](c2csc3ccccc23)C[C@@H](OCc2ccc(CO)cc2)O1)N1CCN(Cc2ccccc2)CC1	-13%	2%	-6	-2%	-2	35µM*
Nc1c(Cl)cc(C2=NCCn3nc4cc([N+](=O)[O-])ccc4c32)cc1Cl	x	4%	x	x	x	-20%
CCOn1c(=O)c(-c2ccc(C)cc2)[n+]([O-])c2ccccc21	11%	-5%	-10	0%	-2	-14%
O=S(=O)(Cc1ccccc1)CS(=O)(=O)Cc1ccccc1	x	1%	x	x	x	x
COc1ccc(OC)c(NC(=O)Cn2c(=O)n(Cc3nc(C)no3)c(=O)c3ccccc32)c1	x	-3%	x	x	x	1%
CCOC(=O)c1ccc(-n2c(C)ccc2C)cc1	0%	3%	19	2%	1	28µM*
Cc1ccc(NC(=O)c2sc3nc[nH]c(=O)c3c2C)c(C)c1	5%	-6%	23	4%	27*	-2%
O=C(NCC1COc2ccccc2O1)c1ccc(NC(=O)c2ccco2)cc1 (stereo not drawn)	-1%	-23%	-3	-7%	-2	-13%
CCN(CC)S(=O)(=O)c1ccc(N2CCN(C)CC2)c(NC(=O)Nc2ccc(C)cc2)c1	-7%	3%	2	0%	17*	0%
Cc1cccc(NC(=O)NCC2CC2)c1	8%	-9%	37	-1%	14*	9%
O=C1CCC/C1=C/Nc1ccc2c(c1)OCO2	u	x	95*	-1%	42*	u
C/C(=N\Nc1nc(C)cc(-c2ccccc2)n1)c1cccc(N)c1	-18%	2%	23*	-14%	16*	-1%
O=C(CSc1nnc(-c2ccc(O)cc2)n1Cc1ccco1)c1ccccc1	-6%	-14%	6	14%	7	45µM*
O=C1CCCc2c1cc(C(=O)NC1CCSC1=O)c(=O)n2-c1ccccc1 (stereo not drawn)	-25%	-8%	20	-9%	-2	35µM*
Clc1ccc(/C=N/Nc2ncnc3nc[nH]c23)cc1	-11%	-2%	64	-25%	39*	3%
O=C(OCC(=O)N1CCc2ccccc2C1)c1cc(=O)[nH]c2ccccc12	0%	2%	59*	3%	33*	-3%
CC(=O)N(/N=C/c1ccc([N+](=O)[O-])o1)c1nc2ccccc2c(=O)n1-c1ccccc1	-13%	0%	6	-1%	1	40µM*
Cc1nccn1CCOc1ccccc1Cl	2%	-1%	10	2%	2	1%
COc1ccccc1NC(=O)c1cc2ccccc2o1	-19%	-4%	64*	-9%	39*	-3%
CCOc1ccc2nc(/N=C/c3c(C)[nH]n(-c4ccc(C)cc4)c3=O)sc2c1	21%	-33%	33	14µM*	33*	3%
SMILES	Giardia FBPA inh	Tb PYK inh	Shiga inhibitor	LmPK inh	CHX counter	Sm TGR block
O=[N+]([O-])c1cccc(SSc2cccc([N+](=O)[O-])c2)c1	x	11µM*	x	x	x	x
O=C(Cn1c(=O)n(Cc2ccco2)c(=O)c2sc3ccccc3c21)Nc1ccccc1C(F)(F)F	x	-13%	x	x	x	-7%
O=C(NC(=S)N1CCCC1)c1ccccc1F	x	-4%	x	x	x	-1%
O=C(CNCc1ccccc1)Nc1ccccc1-c1ccccc1	1%	-2%	9	-2%	-4	-17%
O=C1S/C(=C/c2ccc(N3CCOCC3)o2)C(=O)N1Cc1c(F)cccc1Cl	-20%	u	1	3%	6	u
COc1ccc(S(=O)(=O)c2c(Nc3ccc(C)cc3C)sc(C(=O)c3ccc(F)cc3)c2N)cc1	x	9%	x	x	x	3%
CSCC[C@H](NC(=O)[C@@H](NC(=O)[C@H](CCC(=O)O)NC(=O)[C@H](CCSC)NC(=O)[C@H](CC(N)=O)NC(=O)[C@H](CCC(=O)O)NC(=O)[C@H](CC(N)=O)NC(=O)[C@H](CO)NC(=O)[C@H](C)N)[C@@H](C)O)C(=O)O	1%	x	37	x	7	x
O=C(CCNS(=O)(=O)c1ccc(OC(F)(F)F)cc1)NC1CC1	x	-2%	x	x	x	x
c1ccc2c(c1)nc(Nc1ccc(N3CCCCC3)cc1)c1nncn12	15%	-8%	10	1%	15*	-3%
CCOC(=O)Cc1csc(NC(=O)NC2(C(F)(F)F)Oc3ccccc3O2)n1	-7%	-5%	19	8%	9	14µM*
O=C1/C(=C/c2ccc(O)cc2)CCc2ccc([N+](=O)[O-])cc21	2%	3%	29	-2%	-1	-8%
O=C1CC(O)(C(F)F)Oc2ccc3ccccc3c21 (stereo not drawn)	-7%	6%	11	-3%	9	2%
CC(C)OCCCN1CN(S(=O)(=O)c2cccs2)c2nc3ccccc3nc21	-3%	-6%	44	3%	14*	-29%
CN(CCCN1CCOCC1)C(=O)c1cc(COc2c(F)cccc2F)on1	3%	-22%	11	3%	3	-1%
COc1ccc(C(=O)Nc2nc(-c3cccs3)cs2)cc1	3%	0%	84*	0%	45*	2%
FC(F)(F)c1cccc(N2CCN(C3CC4CCC3C4)CC2)c1 (stereo not drawn)	u	-2%	-5	-4%	-2	7%
O=C(NC(O)C(=O)c1ccccc1)c1ccc(F)cc1 (stereo not drawn)	10%	14%	20	-4%	-3	5%
CC(=O)Nc1ccc(Nc2cc(C)nc3c(-c4ccc(Cl)cc4)c(C)nn23)cc1	0%	-9%	-7	-2%	-2	-3%
Cc1ccc(-c2ccc(CCC(=O)O)n2C(C)C)cc1	7%	-2%	-6	0%	-2	25µM*
N#Cc1nc(COc2ccc(Cl)cc2Cl)oc1N1CCOCC1	13%	4%	35*	6%	29*	-19%
CCCCN1C(=O)CC(Nc2ccc(CC)cc2)C1=O (stereo not drawn)	3%	-1%	37	3%	11	u
COc1ccc([C@@H]2[C@@H]3C(=O)N(C(C)(C)C)C(=O)[C@@H]3[C@]3(CC(C)C)C(=O)N(c4ccc(C(F)(F)F)cc4)C(=O)N23)cc1	14%	5%	-2	1%	-3	1%
C=CCNc1ncnc2c1ncn2[C@H]1CN(CCN2CCOCC2)C[C@@H](CO)O1	x	0%	x	x	x	x
